Test results reported in PubChem BioAssay (NCI).
Where “and” joins values, the source holds several entries; their conditions need not be identical. Equal entries are not always repeated. About 83,000 compounds went through this panel and 20% of them were active in at least one assay; those are over-represented in the sample as a whole.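 How to read the values: 0–100, growth inhibition (40 = 60% inhibited); 0, no net growth; -100 to 0, cell death (-40 = 40% of starting cells died; -100 = all dead).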 Where a SMILES comes first, the peptide text is derived from it.

What was measured:
Assay in all cases: NCI-60 one-dose screen, 48 h (100 = growth as untreated, 0 = no growth, -100 = all killed)
Details in all cases: 10 µM unless noted; active = growth percent below 10; inactive = the rest
SR leukemia = system: SR leukemia
RPMI-8226 leukemia = system: RPMI-8226 leukemia
OVCAR-8 ovarian = system: OVCAR-8 ovarian
OVCAR-4 ovarian = system: OVCAR-4 ovarian
SK-OV-3 ovarian = system: SK-OV-3 ovarian
IGROV1 ovarian = system: IGROV1 ovarian
OVCAR-3 ovarian = system: OVCAR-3 ovarian
HS 578T breast = system: HS 578T breast
NCI/ADR-RES ovarian = system: NCI/ADR-RES ovarian
OVCAR-5 ovarian = system: OVCAR-5 ovarian

Measured: growth

CC(C)NC(=O)N/C=C(\C#N)C(N)=O
inactive: SR leukemia 100% | RPMI-8226 leukemia 116% | OVCAR-8 ovarian 109% | OVCAR-4 ovarian 105% | SK-OV-3 ovarian 104% | IGROV1 ovarian 102% | OVCAR-3 ovarian 105% | HS 578T breast 108% | NCI/ADR-RES ovarian 100%

O=[N+]([O-])c1cccc(SSc2cccc([N+](=O)[O-])c2)c1
inactive: SR leukemia 81% | OVCAR-8 ovarian 100% | OVCAR-4 ovarian 105% | SK-OV-3 ovarian 97.8% | IGROV1 ovarian 109% | OVCAR-3 ovarian 127% | HS 578T breast 121% | NCI/ADR-RES ovarian 116%

Nc1nc(N)c2[nH]cnc2n1
inactive: SR leukemia 93% | RPMI-8226 leukemia 64.3% | OVCAR-8 ovarian 70.4% | OVCAR-4 ovarian 88.5% | OVCAR-3 ovarian 97.8% | HS 578T breast 114% | NCI/ADR-RES ovarian 87.3%

c1ccc(-c2nc3ccccc3s2)cc1
inactive: SR leukemia 103% | OVCAR-8 ovarian 88.3% | OVCAR-4 ovarian 101% | IGROV1 ovarian 75.4% | OVCAR-3 ovarian 105% | HS 578T breast 93% | NCI/ADR-RES ovarian 96.1%

Fc1ccc([I+]c2ccc(F)cc2)cc1
inactive: SR leukemia 38.6% | RPMI-8226 leukemia 41.7% | OVCAR-8 ovarian 46.1% | OVCAR-4 ovarian 52.1% | SK-OV-3 ovarian 68.4% | IGROV1 ovarian 62.4% | OVCAR-3 ovarian 64.9% | HS 578T breast 86.2% | NCI/ADR-RES ovarian 98.8%

O=C(/C=C/c1ccccc1)c1ccccc1
inactive: RPMI-8226 leukemia 32% | OVCAR-8 ovarian 103% | OVCAR-5 ovarian 98.4% | OVCAR-4 ovarian 95.3% | SK-OV-3 ovarian 91.7% | IGROV1 ovarian 84.7% | OVCAR-3 ovarian 98.7% | HS 578T breast 98.4% | NCI/ADR-RES ovarian 118%

NC(Cc1ccccc1)C(=O)NC(Cc1ccccc1)C(=O)O (stereo not drawn) (H-Phe-Phe-OH; configuration not given here)
inactive: SR leukemia 97.4% and 102% | RPMI-8226 leukemia 112% and 101% | OVCAR-8 ovarian 101% and 99.7% | OVCAR-4 ovarian 102% and 100% | SK-OV-3 ovarian 97.6% and 110% | IGROV1 ovarian 99.7% and 103% | OVCAR-3 ovarian 108% and 111% | HS 578T breast 98.3% and 112% | NCI/ADR-RES ovarian 105% and 107%

CC(=O)OC(C)C(=O)NCC(C)O (configuration not stated)
inactive: SR leukemia 88% | OVCAR-8 ovarian 102% | OVCAR-5 ovarian 104% | OVCAR-4 ovarian 100% | SK-OV-3 ovarian 95.3% | IGROV1 ovarian 114% | OVCAR-3 ovarian 107% | HS 578T breast 86% | NCI/ADR-RES ovarian 106%
